Laboratory results from PubChem BioAssay (NCATS).
Results filed as inconclusive are left out. Unmarked numbers belong to inactive results. Calls of active or inactive are those of the source. Calls follow the shape of the dose curve; as a rule, active = well fitted inhibition curve with a large enough effect; inconclusive = small, poorly fitted or top-dose-only effect, or effect the other way; inactive = flat fitted curve, though single readings scatter.

Assay: qHTS for Inhibitors of Plasmodium falciparum (GB4) proliferation (AID 504315); also: nearly all actives have a fitted effect of over 50% in size;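 as to activity change, negative = inhibition: 0% = DMSO vehicle and -100% = 0.29 µM artemisinin control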
Conditions: P. falciparum GB4 in erythrocytes, SYBR Green DNA, 72 h; series mostly up to 6.7 µM; activity change, negative = inhibition: at the top concentration
Text: Plasmodium falciparum is a virulent malarial parasite that kills 1-2 million people worldwide each year. Malaria not only inflicts tremendous suffering and morbidity on the human population, but has dramatically influenced the course of civilization with profound sociological and economic implications (Shah, S. 2010). Transmitted by mosquitoes, the sporozoite form of the parasite enters the blood stream to infect hepatocytes, where they become merozoites that infect red blood cells (erythrocytes). Within erythrocytes, merozoites begin a […] cycle of growth and division, after which the parasite is released to infect new red blood cells. Gametocytes, which form within erythrocytes as well, circulate in the bloodstream and are ingested by the mosquito, thereby completing the life cycle (see CDC website). To profile malarial lines for differential chemical responses and to identify inhibitors of malarial growth, an assay that measures P. falciparum growth and replication within erythrocytes was employed. This assay uses a DNA binding fluorescent dye (SYBR Green) to detect parasite DNA following cell lysis. Because mature erythrocytes lack DNA, only Plasmodium-derived DNA is detected. The P. falciparum line cp250, derived from a malarial isolate from Cambodia, (Mu, J., et al. 2010) was added to the panel of lines, Dd2, HB3, 7G8 and GB4 in this study. Laboratory of Assay Development and Screening Technology [ADST] and NIH Chemical Genomics Center [NCGC] Boston University, Chemistry Department, Center for Chemical Methodology and Library Development [CMLD-BU] NIH National Institute of Allergy and Infectious Diseases [NIAID]
ADST Assay Protocol Summary: The 1536-well SYBR Green viability assay was based on the method of Bennett et al (2004) and described previously in 1536-well format (Yuan J., et al. 2009). For screening 3 ul culture medium was dispensed into 1536 well black clear bottom plates (Aurora Biotechnologies) using a Multidrop Combi (Thermo Fisher Scientific Inc.), 23 nL compounds in DMSO were added by a pin transfer (Cleveland, P.H. and Koutz, P.J, 2005) using a pin tool-based delivery system (Kalypsys), and 5 ul of erythrocytes infected with P. falciparum one of five lines (cp250, Dd2, HB3, 7G8 or GB4, 0.3% parasitemia, 2.5% hematocrit final concentration) were added. The plates were incubated at 37C in a humidified incubator in 5% CO2 for 72 h, and 2 ul lysis buffer (20 mM Tris HCl, 10 mM EDTA, 0.16% saponin, 1.6% triton X, 10X SYBR Green I (supplied as 10,000X final concentration by Invitrogen) was added to each well. The plates were mixed for 25 sec with gentle shaking and incubated overnight at room temperature in the dark. The following morning, fluorescence intensity at 485(14) nm excitation and 535(25) nm emission wavelengths was measured on an EnVision (Perkin Elmer) plate reader. Plate reads were normalized relative to the control inhibitor (0.29 uM artemisinin) and vehicle (DMSO) wells present on each plate and then corrected by an algorithm using vehicle-only control plates at the beginning and end of the compound plate stack. References Shah, S. (2010). The Fever: how malaria has ruled humankind for 500,000 years. New York, Sarah Crichton Books. CDC web site, http://www.cdc.gov/malaria/about/biology/index.html Mu, J., Myers, R.A., Jiang, H., Liu, S., Ricklefs, S., Waisberg, M., Chotivanich, K., Wilairatana, P., Krudsood, S., White, N.J., et Plasmodium falciparum genome-wide scans for positive selection, recombination hot spots and resistance to antimalarial drugs Nature Genetics 2010, 42, pp 268-271 Bennett TN, Paguio, M., Gligorijevic, B., Seudieu, C., Kosar, A. D., Davidson, E., and Roepe, P. D. Novel, rapid, and inexpensive cell-based quantification of antimalarial drug efficacy Antimicrobial Agents Chemother. 2004, 48(5): pp 1807-10 Yuan J, Johnson RL, Huang RL, Wichterman J, Jiang HY, Hayton K, Fidock DA, Wellems TE, Inglese J, Austin CP, Su XZ. […]
Potency is read from the fitted curve at half-maximal effect.

Row | Structure (SMILES) | Potency | activity change, negative = inhibition [%]
1 | COC(=O)N1C2CC3(C)CC(=O)CC1(C)C3c1ccccc12 (stereo not given) | inactive | –
2 | c1ccc(CCc2nc(-c3ccccc3)oc2Nc2ccc3ccccc3c2)cc1 | – | -14.7
3 | CCN(CCNC(=O)[C@H]1C=C(OC)C(=O)C[C@@H]2c3ccccc3C[C@]12C)C(C)=O | – | -4.05
4 | C=CCOC(=O)NC(c1ccc(F)c(F)c1)C(C(C)=O)C(=O)OC (stereo not given) | – | -0.653
5 | CC(=O)OC[C@H]1O[C@H](C#Cc2ccccc2)C=C[C@@H]1OC(C)=O | – | -9.47
6 | CC1(OC(=O)CCc2ccccc2)C(=O)C=C2C=C(C3CC3)OC=C2C1=O (stereo not given) | – | 5.44
7 | C[C@@H](ON=C1[C@H]2CCn3c(=O)n(-c4ccccc4)c(=O)n3[C@@H]2[C@H](O)[C@@H]2O[C@H]12)c1cn([C@@H]2COC[C@@H]2O)nn1 | – | 12.1
8 | C=CCN1C(=O)CC[C@@]23C1=NC(C(=O)OC)=C(C(=O)OC)[C@@H]2N(CC=C)c1ccccc13 | – | 3.37
9 | CC(=O)OC[C@H]1O[C@H](c2cc(C)cc(C)c2)C=C[C@H]1OC(C)=O | – | -0.955
10 | COCCN1C(=NCC(C)C)NC(c2ccccc2)C(C(=O)OC)=C1C (stereo not given) | – | -3.88
11 | C=CC1=C2C=C(C3CC3)N(CCOC)C=C2C(=O)C(C)(OC(=O)c2ccco2)C1=O (stereo not given) | inactive | –
12 | C=CCOC(=O)N[C@H](C(C(=O)OC)=C(C)NCc1ccccc1)c1cccc(C(F)(F)F)c1 | inactive | –
13 | O=C(NC(CC1=CCCCC1)c1ccc2c(c1)OCO2)C(F)(F)F (stereo not given) | – | -9.28
14 | CC(C)CON=C1C[C@@H](O)[C@@H](O)[C@@H]2[C@H]3C(=O)N(c4ccc(F)cc4F)C(=O)[C@@H]3CC[C@@H]12 | – | 6.93
15 | COc1ccc(-c2nc3c(c4c2C[C@H](c2ccccc2)OC4)CN(C(=O)c2ccco2)CC3)c(C)c1 | – | -13.2
16 | O=C(NCCOc1ccccc1)O[C@@H]1C(=O)c2cc(Br)ccc2O[C@H]1c1ccc2c(c1)OCO2 | – | 4.63
17 | CCN1C(=O)NC(c2ccc(Br)cc2)C(C(C)=O)=C1C (stereo not given) | – | 11.1
18 | C[C@@H](ON=C1[C@H]2CCn3c(=O)n(-c4ccccc4)c(=O)n3[C@@H]2[C@H](O)[C@@H]2O[C@H]12)c1cn([C@H](CO)Cc2ccccc2)nn1 | – | -4.48
19 | CC1=C[C@@H](COCc2ccccc2)O[C@@]2(C1)C(=O)N(CC1CC1)c1ccccc12 | – | -0.704
20 | COCCN1C(=O)NC(c2cccc(F)c2)C(C(=O)OC)=C1C (stereo not given) | – | 15

Row | Structure (SMILES) | Potency | activity change, negative = inhibition [%]
21 | CCN1C(=O)NC(CCc2ccccc2)C(C(C)=O)=C1C (stereo not given) | – | 2.58
22 | COc1ccc2c(c1)C(NC(=O)C(F)(F)F)CC21CCCCC1 (stereo not given) | – | 1.84
23 | CC(C)(C)OC(=O)N1CCC[C@@H]1C(O)(c1ccccc1)c1ccccc1 | – | 1.66
24 | COc1ccc(O[C@H]2C=C[C@@H](c3ccccc3)O[C@H]2COC(=O)NCc2cccc3ccccc23)cc1 | – | -2.87
25 | C=CCN1C(=O)[C@@]2(CC(C)=CC[C@@H](C)O2)c2c(Br)cccc21 | – | 1.99
26 | CCC=CCCC(OC(=O)c1ccc(Br)cc1)C1=CCCCC1=O (stereo not given) | – | -2.96
27 | CC=COC(=O)N[C@@H](c1ccccc1)[C@]1(C(C)=O)CCOC1=O | – | -6
28 | CCCCC1=CC2=CC(=O)C(C)(OC(=O)CCc3ccccc3)C(=O)C2=CO1 (stereo not given) | – | 7.16
29 | C=CCN1C(=O)CC[C@@]23C1=NC(C(=O)OC)=C(C(=O)OC)[C@@H]2N(C)c1ccccc13 | – | -4.85
30 | CC1=CC[C@@H](COc2ccccc2)O[C@@]2(C1)C(=O)Nc1cccc(Br)c12 | – | -2.31
31 | C=C(C#Cc1ccc(OC)cc1)CCN1C=C(C(=O)OCC)C(c2ccccc2)NC1=O (stereo not given) | – | -3.62
32 | COC(=O)C1=C(C(=O)OC)[C@@H]2N(C)c3ccccc3[C@@]23C[C@@H](C(=O)OC)N(C(=O)c2cc(C)oc2C)C3=N1 | inactive | –
33 | CCN1C(=NCc2ccc(OC)cc2)N[C@@H](CCc2ccccc2)[C@H](C(=O)NCc2ccc(OC)cc2)[C@H]1C | – | 0.799
34 | O=S(=O)(CCc1ccccc1)c1nnnn1C1CCCCC1 | – | -9.58
35 | COCCN1C(=O)N[C@@H](c2cccc(C(F)(F)F)c2)[C@H](C(=O)OC)[C@H]1C | inactive | –
36 | CCCC[C@]12Cc3ccccc3[C@H](O1)c1c(cc(-c3ccccc3)oc1=O)O2 | 1690 nM (active) | –
37 | CC1(C)CC(=O)C2=C(C1)O[C@@]1(c3ccsc3)Cc3cc(C#N)ccc3[C@H]2O1 | – | -1.88
38 | COC(=O)C1=C(C)N(CCC(C)O)C(=O)N(C(C)=O)C1c1ccccc1 (stereo not given) | – | -7.89
39 | COC(=O)C1=C(C)N(Cc2ccco2)C(=O)NC1c1ccc(Br)cc1 (stereo not given) | – | 8.81
40 | COc1ccc2ccccc2c1-c1c(OC)ccc2ccccc12 | – | 6.99
